Results published in PubChem BioAssay AID1240 (Sanford-Burnham Center for Chemical Genomics, 2008).
Screen size: about 50,000 compounds; about 800 (1.6%) showed an effect of 50% or more. Shown is part of a subset that was picked to be rich in strong results.

These compounds were tested against Bcl-2-like protein 10 (Homo sapiens) (UniProt Q9HD36) (assay: TR3 peptide-Bcl-B binding displacers, biochemical primary FP assay, phenotype converters (AID 1240;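 also: 0% = Bcl-B with tracer peptide and DMSO and 100% = tracer peptide lacking Bcl-B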)). Settings: GST-Bcl-B / FITC-TR3 peptide fluorescence polarization; stronger effect = higher value; compound at 3.75 mg/L.
Sequence of Bcl-2-like protein 10 (Homo sapiens) (Q9HD36 whole entry, looked up): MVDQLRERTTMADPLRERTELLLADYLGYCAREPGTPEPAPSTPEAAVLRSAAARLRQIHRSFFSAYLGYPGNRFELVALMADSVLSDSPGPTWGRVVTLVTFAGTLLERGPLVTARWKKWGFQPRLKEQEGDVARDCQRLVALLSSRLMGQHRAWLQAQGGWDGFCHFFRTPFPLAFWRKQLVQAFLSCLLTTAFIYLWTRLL
`COc1ccc(NC(=O)CCCOc2ccccc2)c(OC)c1` was tested, and the displacement was -3.2%.
Work on `Cc1ccc(C(=O)COc2cc(OCC(=O)c3ccc(C)cc3)c3c(C)cc(=O)oc3c2)cc1` yielded a displacement of 10%.
`CCOC(=O)C12CC3CC(CC(C3)C1)C2` gave a displacement of -12.2%.
In the case of `O=C1OC(c2ccccc2Br)=N/C1=C\c1cccnc1`, the displacement is reported as 4.7%.
Compound `O=C(Nc1nc(-c2ccc(F)cc2)cs1)c1ccccc1[N+](=O)[O-]` has a displacement of 8.9%.
`CC(C)C1=NN2C(=N)/C(=C/c3ccc(-c4ccc(F)c(Cl)c4)o3)C(=O)N=C2S1` gave a displacement of 146%.
In the case of `Cc1cc(C=C2C(=O)NC(=S)NC2=O)c(C)n1-c1ccc(Br)cc1`, the displacement is reported as 21%.
With `CCCCCC(=O)N1c2ccccc2NC2=C(C(=O)CC(c3ccc(OC)cc3)C2)C1c1ccco1` (stereo unspecified) the displacement was -3.9%.
Work on `O=C1/C(=C/c2ccc(I)o2)SC(=S)N1c1cccc(C(F)(F)F)c1` yielded a displacement of 55.7%.
Work on `CCOc1cc(/C=C2\C=C(c3ccc(OC)cc3)OC2=O)ccc1OC(C)=O` yielded a displacement of 92.4%.
With `N#Cc1ccccc1NC(=O)c1ccc(-c2ccccc2)cc1` the displacement was 12.6%.
Work on `O=C1NC(=O)N(c2ccc(Cl)cc2)C(=O)/C1=C\c1ccc(-c2ccc(C(=O)O)c(Cl)c2)o1` yielded a displacement of -7.8%.
`O=C(COc1ccc(Cl)cc1Cl)Nc1ccc(Br)c(Cl)c1` gave a displacement of -5.5%.
`O=C(Nc1ccc(F)cc1)c1ccco1` showed a displacement of 12.9%.
`COc1ccc(/C=N\N2CCN(c3ccccc3OC)CC2)cc1OC` gave a displacement of -6.7%.
In the case of `CCOC(=O)C1=C(C)N=c2s/c(=C\c3ccco3)c(=O)n2C1c1cccc(OC)c1` (stereo unspecified), the displacement is reported as -25.3%.
`Cc1ccc(-c2nc3cc(NC(=O)COc4ccccc4C)ccc3o2)cc1` gave a displacement of -6.6%.
`COc1cccc(/C=C2\N=C(c3cccs3)OC2=O)c1OC` gave a displacement of 59.5%.
`O=C(Cn1c2ccccc2c(=O)c2ccccc21)N/N=C/c1cc([N+](=O)[O-])ccc1N1CCCCCC1` gave a displacement of -7%.
For `CCCC1=NN2C(=N)/C(=C/c3ccc(-c4ccccc4C(=O)OC)o3)C(=O)N=C2S1`, the displacement was -37%.
`O=C(/C=C/c1ccc(-c2ccc(Cl)cc2Cl)o1)Nc1ccc(N2CCOCC2)cc1` showed a displacement of 83%.
With `Cc1ccc(-c2ccc(OCC(=O)Nc3ccccc3C(N)=O)cc2)cc1` the displacement was 4.4%.
`Cc1cc(/C=C2\C(=O)NC(=O)N(c3cccc(F)c3)C2=O)c(C)n1C` showed a displacement of 18.4%.
`Cc1ccc(C(=O)Nc2ccc(NC(=O)c3ccco3)cc2)cc1C` was tested, and the displacement was -0.4%.
With `O=C1NC(=Nc2cccc(O)c2)S/C1=C\c1cccc(O)c1` the displacement was 1.9%.
With `Cn1cc(C=C2C(=O)NC(=S)NC2=O)c2ccccc21` the displacement was 8.8%.
Compound `CC1(C)c2ccccc2N(CCO)C12C=Cc1cc(Br)ccc1O2` (stereo unspecified) has a displacement of 7.8%.
Work on `O=C1NN(c2ccccc2)C(=O)/C1=C/c1ccc(-c2ccc(F)cc2)o1` yielded a displacement of 8.1%.
`N#C/C(=C\c1ccc(-c2ccc(Cl)cc2)o1)C(=O)Nc1ccccc1O` showed a displacement of -1%.
`CCOC(=O)C1=C(C)N=c2s/c(=C\c3ccccc3OC)c(=O)n2C1c1ccc(C)cc1` (stereo unspecified) gave a displacement of -2.8%.
With `COc1cc(NS(=O)(=O)c2ccc(C)cc2)cc(OC)c1O` the displacement was 13.5%.
